Measured values taken from PMC4336329 (PLoS ONE, 2015).
Hit rate of the full screen: of about 310,000 compounds, about 14,000 (4.5%) showed an effect of 50% or more. The effect is printed as a negative number. The list comes from a sample in which strong results are over-represented; it also holds similar structures and randomly drawn compounds.

molecular target: human ether-à-go-go-related gene (hERG) potassium channel (human, UniProt Q12809); assay: primary screen, population patch clamp on CHO cells stably expressing hERG; higher = less effect of the substance
Sequence (Q12809 whole entry, looked up): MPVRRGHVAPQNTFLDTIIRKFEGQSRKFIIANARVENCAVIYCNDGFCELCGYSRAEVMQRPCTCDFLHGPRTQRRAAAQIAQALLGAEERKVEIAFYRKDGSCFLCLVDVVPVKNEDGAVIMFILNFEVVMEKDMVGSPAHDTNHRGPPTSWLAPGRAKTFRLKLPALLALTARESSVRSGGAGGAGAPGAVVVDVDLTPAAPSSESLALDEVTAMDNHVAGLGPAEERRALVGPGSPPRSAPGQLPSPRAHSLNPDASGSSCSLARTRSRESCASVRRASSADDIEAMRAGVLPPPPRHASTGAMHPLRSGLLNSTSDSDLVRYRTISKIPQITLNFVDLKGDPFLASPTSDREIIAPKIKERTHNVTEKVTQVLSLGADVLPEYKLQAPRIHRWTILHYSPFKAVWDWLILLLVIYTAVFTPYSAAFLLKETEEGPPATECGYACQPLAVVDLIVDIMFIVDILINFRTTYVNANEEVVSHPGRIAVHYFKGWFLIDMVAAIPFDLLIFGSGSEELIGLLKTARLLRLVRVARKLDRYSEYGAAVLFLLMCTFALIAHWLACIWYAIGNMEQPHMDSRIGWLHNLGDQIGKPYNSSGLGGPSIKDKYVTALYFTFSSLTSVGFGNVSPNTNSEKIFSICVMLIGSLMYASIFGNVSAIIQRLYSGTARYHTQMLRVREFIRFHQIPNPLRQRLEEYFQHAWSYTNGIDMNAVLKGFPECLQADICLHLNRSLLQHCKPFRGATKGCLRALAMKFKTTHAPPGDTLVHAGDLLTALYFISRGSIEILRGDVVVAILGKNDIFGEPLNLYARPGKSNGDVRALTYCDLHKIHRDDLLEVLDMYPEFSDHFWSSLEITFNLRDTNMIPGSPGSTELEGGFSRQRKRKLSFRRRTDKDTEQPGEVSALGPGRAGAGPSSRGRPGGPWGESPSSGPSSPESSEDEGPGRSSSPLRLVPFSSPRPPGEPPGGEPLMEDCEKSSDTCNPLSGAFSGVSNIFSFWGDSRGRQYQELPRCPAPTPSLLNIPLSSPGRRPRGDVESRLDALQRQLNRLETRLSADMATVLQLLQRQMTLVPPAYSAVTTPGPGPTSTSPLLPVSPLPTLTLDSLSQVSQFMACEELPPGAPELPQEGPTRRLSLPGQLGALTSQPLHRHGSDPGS
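Also: peak tail current of the secondary pulse compared with the same well before compound.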

Row | Structure (SMILES) | hERG current change (%, negative = inhibition) at 10uM [%]
1 | Cc1ccc(NC(=O)CS(=O)CC(=O)N(C2CCCC2)C(C)C(=O)NC2CCCCC2)cc1 (stereo not drawn) | -22.5
2 | CCN(CC)CCCN(Cc1cc2cc(OC)ccc2[nH]c1=O)C(=O)Nc1ccccc1 | -55.3
3 | COc1cc(NC(=O)CSc2nc(=O)n(CCN3CCOCC3)c3c2CCCC3)cc(OC)c1 | -23.3
4 | CCCCNC(=O)C1CCN(C/C(C)=C/c2ccccc2)CC1.O=C(O)C(=O)O | -63
5 | CS(=O)(=O)O.Cc1ccc(N(CC2=NCCN2)c2cccc(O)c2)cc1 | -51.2
6 | Cc1c(C(=O)N(C)Cc2ccc(OC(F)F)cc2)oc2ccccc12 | -69.9
7 | Cc1ccc(NC(=O)C2Oc3ccccc3OC2C)cc1 (stereo not drawn) | 8.68
8 | CCCC(=O)OCCn1c(Br)nc2c1c(=O)[nH]c(=O)n2C | 16.9
9 | CCOc1ccc(NC(=O)N2CCC(n3nnc4ccccc43)CC2)cc1 | -15.4
10 | O=C(c1ccc2ccccc2c1)N1CCN(Cc2ccccc2)CC1 | -24.4
11 | CC(=O)O[C@@H]1/C=C/[C@](C)(O)C[C@@H](C)C/C=C/[C@H]2[C@H](O)C(C)=C(C)[C@H]3[C@H](Cc4ccccc4)NC(=O)[C@@]123 | -15.4
12 | CCN(CC)C(=O)CSc1nnc(-c2ccncc2)n1N | 13.4
13 | CCC(=O)Nc1ccc(S(=O)(=O)Nc2ccc(Cl)nn2)cc1.Cl | 11.7
14 | Cc1c(C)n(Cc2ccccc2)c2ccc(C(=O)NCCN3CCOCC3)cc12 | -3.43
15 | O=C1C2CC=CCC2C(=O)N1CNc1ccccc1 (stereo not drawn) | 14.7
16 | CN1CCN(Cc2cc(Cl)c3cccnc3c2OC(=O)c2cccs2)CC1 | -53.3
17 | CC(=O)c1ccc(N2CCN(c3ccc(S(=O)(=O)NCCN(C)C)cc3[N+](=O)[O-])CC2)cc1 | -23.2
18 | COc1ccc(C(=O)NNc2cc(C)nc(NNC(=O)c3ccc(OC)cc3)n2)cc1 | 7.94
19 | O=c1c2c3c(sc2n2cnnc2n1CCc1ccccc1)CCCC3 | -20.5

Row | Structure (SMILES) | hERG current change (%, negative = inhibition) at 10uM [%]
20 | C=CCOc1ccc(C(=O)n2cc(C(=O)OC)c3ccccc32)cc1 | 9.62
21 | O=C(O)c1ccc(Cl)c(S(=O)(=O)Nc2ccc(OCc3ccccc3)cc2)c1 | 7.79
22 | COC(=O)c1c(C)[nH]c(C)c1-c1ccccc1 | -5.37
23 | O=C(Nc1ccc(Cl)cc1Cl)c1ccc2c(=O)n3c(nc2c1)CCC3 | -39.8
24 | CCOC(=O)c1cnc2c(C(=O)OC)cccc2c1NCc1ccco1 | -70.2
25 | COc1cc(OC)c(/C=N/n2c(C3CCCCC3)n[nH]c2=S)c(OC)c1 | 22.6
26 | CCn1ncc(CN2CCCC(C(=O)Nc3cccc(-c4cc5ccccc5[nH]4)c3)C2)c1C (stereo not drawn) | -56.7
27 | O=S(=O)(NCC(c1cccnc1)N1CCN(Cc2ccccc2)CC1)c1ccc(F)cc1 (stereo not drawn) | -65
28 | O=C(c1ccc(-n2cccc2)cc1)N1CCN(Cc2ccccc2)CC1 | -81.1
29 | Cc1ccccc1OCCNc1cc(N2CC(C)NC(C)C2)ccc1[N+](=O)[O-] (stereo not drawn) | -12.3
30 | O=C(CSc1nccc(=O)[nH]1)N1CCOCC1 | 3.03
31 | O=C(c1ccco1)N1CCN(C(=S)NCc2ccc(F)cc2)CC1 | -53.1
32 | CC1CN(CC(=O)NN=C(c2ccccc2)c2ccccc2)CC(C)O1 (stereo not drawn) | 12.8
33 | CN(CC(=O)Nc1cccc(F)c1)C(=O)Cc1n[nH]c(=O)c2ccccc12 | 5.31
34 | CCC1(c2ccccc2)NC(=O)N(CC(=O)Nc2ccccc2N2CCCCC2)C1=O (stereo not drawn) | -15.8
35 | CCCN1C(=O)c2cc(C(=O)Nc3ccccc3CC)ccc2C1O (stereo not drawn) | 2.3
36 | COC(=O)CCCC1=CC2=CC(=O)C(C)(OC(=O)c3cnc4ccccc4n3)C(=O)C2=CO1 (stereo not drawn) | 7.07
37 | Cc1ccc(C)c(-n2cc(CNCCc3cnccn3)c(-c3ccccc3)n2)c1 | -67.1
38 | O=C(Nc1nc2ccc(F)cc2s1)C1CC(=O)N(c2ccc3c(c2)OCCO3)C1 (stereo not drawn) | -8.48

Row | Structure (SMILES) | hERG current change (%, negative = inhibition) at 10uM [%]
39 | COc1ccccc1NC(=O)Nc1ncccc1C | -1.09
40 | O=C(Nc1ccc(Br)cc1Cl)c1cnccn1 | 5.88
41 | COc1ccccc1CNC(=O)COC(=O)c1ccc(C)s1 | 3.82
42 | CC1=C(C(=O)OCC2CCCCC2)C(c2ccc(O)cc2)NC(=O)N1 (stereo not drawn) | 12.7
43 | COc1ccc(Br)cc1CN(C)CC(O)COc1ccc(Br)cc1 (stereo not drawn) | -74.6
44 | CN(CCOc1ccccc1)C(=O)C1CCC(=O)N(CCN2CCOCC2)C1 (stereo not drawn) | 16.5
45 | COC(=O)c1ccc(Cl)c(NS(=O)(=O)c2ccc3c(c2)OCCO3)c1 | -25.4
46 | COc1ccc(-c2oc3ccc(N4CCOCC4)cc3c2C#CC2(O)CCCCC2)cc1 | 17.3
47 | CCOc1ccc(OCC)c(S(=O)(=O)N2CCC(C)CC2)c1 | -29.4
48 | CCOC(=O)N1CCN(C(=O)CN(c2cccc(OC)c2)S(C)(=O)=O)CC1 | -5.17
49 | O=C(N/N=C/c1cccnc1)c1cc(Br)ccc1O | 30.5
50 | Cc1ccc(N2CC(C(=O)NCc3nnnn3-c3ccc(C)c(C)c3)CC2=O)cc1 (stereo not drawn) | -19.8
51 | COc1cccc(N2CCN(C(=O)c3nc4nc(C)cc(C)n4n3)CC2)c1 | 7.28
52 | Cc1ccc(NC(=O)c2cccc(S(=O)(=O)NCc3ccccc3)c2)nc1 | -50.7
53 | CCCCn1c(=O)c(C(=O)c2ccccc2)nc2ccccc21 | -30.4
54 | CCOc1ccc2c(C)nc(NC3=NC(C)(C)C=C(C)N3)nc2c1 | -45
55 | Cc1cnc(NC(=O)CCCNC(=O)c2ccc(Cl)cc2)s1 | 12.8
56 | COc1cccc(OCC(=O)N2CCN(C)CC2)c1 | -10.1
57 | COc1ccc(NC(=O)CS(=O)CC(=O)Nc2ccc(-n3cnnn3)c(C)c2)cc1 (stereo not drawn) | 12.4
